Data as given in PubChem BioAssay AID602193 (The Scripps Research Institute Molecular Screening Center, 2012).
Hit rate of the full screen: of about 1,600 compounds, about 410 (26%) were called active. Only a sample is shown. A number with no mark means an inactive call.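 The calls were made as follows: active = mean inhibition over triplicates above the low-control well mean plus 3 SD, set per campaign (cut at about 13% in these data); inactive = the rest.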

Assay: nonselective cAMP signaling inhibitors, parental cells, counter-screen for MC4R biased antagonist project, cell-based, TR-FRET, U2OS, forskolin, triplicate (AID 602193);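 also: signal is single emission at 671 nm which falls as cellular cAMP rises; 0% = forskolin-stimulated wells and 100% = buffer without forskolin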
Conditions: LANCE TR-FRET, at 6.5 µM, active compounds read high

**Q.** Which inhibition does the source give for COc1ccc(Cl)cc1-c1cc(C(=O)Nc2cc(OC)c(OC)c(OC)c2)[nH]n1 here?
**A.** -12.1%

**Q.** For CC1(C)Cc2ccccc2-c2[nH]c(=S)[nH]c(=O)c21, which inhibition is on record?
**A.** 22.1% (active)

**Q.** Which inhibition does the source give for O=C(Nc1nnc(Cc2ccc(Cl)cc2)s1)c1cccnc1 here?
**A.** -0.09%

**Q.** For COc1ccc(-n2nc(C(=O)Nc3cc(OC)c(OC)c(OC)c3)c3ccccc3c2=O)c(OC)c1, which inhibition is on record?
**A.** 6.04%

**Q.** With COc1ccc(-c2n[nH]c(C)c2-c2ccccc2OC)c(O)c1 as the compound, how does the inhibition read?
**A.** 4.68%

**Q.** With O=C(COC(=O)c1c2c(nc3ccccc13)CCCC2)c1ccc(Br)s1 as the compound, how does the inhibition read?
**A.** 4.15%

**Q.** Which inhibition does the source give for O=C(Cn1nnc2ccccc2c1=O)Nc1cc(C(F)(F)F)ccc1N1CCOCC1 here?
**A.** -0.34%

**Q.** With COc1ccc(C(C[N+](=O)[O-])n2nc(C)cc2C)cc1 (stereo not drawn) as the compound, how does the inhibition read?
**A.** 16.1% (active)

**Q.** With Cc1c(CCC(=O)O)c(=O)oc2cc(OCc3ccc(Br)cc3)ccc12 as the compound, how does the inhibition read?
**A.** 2.85%

**Q.** With CCCC(C(=O)n1nc(C)cc1C)C(NS(=O)(=O)c1ccc(C)cc1)c1ccccc1 (stereo not drawn) as the compound, how does the inhibition read?
**A.** 3.42%

**Q.** Which inhibition does the source give for CCOC(=O)c1cc(C)nc(S(C)(=O)=O)c1C#N here?
**A.** 9.09%

**Q.** For COc1ccc(Oc2c(Cl)cnn(-c3ccccc3)c2=O)cc1, which inhibition is on record?
**A.** 38.1% (active)

**Q.** For COc1ccc(-c2nc3n(c(=O)c2C#N)CCS3)c(OC)c1, which inhibition is on record?
**A.** -2.32%

**Q.** For CC(C)(C)OC(=O)N1CCC(NC(=O)c2[nH]cnc2C(=O)N[C@@H](Cc2ccccc2)C(=O)OCc2ccccc2)CC1, which inhibition is on record?
**A.** 16.5% (active)

**Q.** With CCN(CC(=O)NCCCN1CCOCC1)S(=O)(=O)c1cc(Cl)ccc1Cl as the compound, how does the inhibition read?
**A.** -1.05%

**Q.** For O=C1/C(=C\c2ccc([N+](=O)[O-])cc2)CS(=O)(=O)C/C1=C/c1ccc([N+](=O)[O-])cc1, which inhibition is on record?
**A.** 26.1% (active)

**Q.** For CC(C)Oc1c(Br)cc(Br)cc1/C=N/NC(N)=S, which inhibition is on record?
**A.** 19.3% (active)

**Q.** For Cc1c(Cl)cccc1NC(=O)[C@@]1(CC(=O)O)CC(/C=C/c2ccccc2)=NO1, which inhibition is on record?
**A.** 0.29%

**Q.** For COc1cccc(OC)c1C(=O)Nc1c(C(=O)N2CCN(c3ccccn3)CC2)oc2ccccc12, which inhibition is on record?
**A.** -1.8%

**Q.** With Cc1nc2ccccc2c(=O)n1NC(=O)c1ccc(Cl)c([N+](=O)[O-])c1 as the compound, how does the inhibition read?
**A.** 18.5% (active)

**Q.** Which inhibition does the source give for COc1ccc(CCNC(=O)c2cnc(Cl)c(Cl)c2)cc1 here?
**A.** 13.7% (active)

**Q.** With O=C(COC(=O)[C@H](Cc1ccccc1)NC(=O)c1cccs1)Nc1cc(F)ccc1F as the compound, how does the inhibition read?
**A.** 13.2% (active)

**Q.** With Cc1ccc(NC(=O)c2c(NC(=O)CCC(=O)O)sc3c2CCCCC3)cc1 as the compound, how does the inhibition read?
**A.** 3.65%

**Q.** With CC(=O)N1CCN(S(=O)(=O)c2c(F)cc(F)c(Cl)c2F)CC1 as the compound, how does the inhibition read?
**A.** 15.9% (active)

**Q.** For CCOC(=O)c1c(-c2ccccc2)oc2cc(Br)c(O)c(C=O)c12, which inhibition is on record?
**A.** 30.2% (active)

**Q.** With CC1(C)C(c2cccs2)=[N+]([O-])C2(CCCCC2=O)N1O (stereo not drawn) as the compound, how does the inhibition read?
**A.** -3.22%

**Q.** For O=C(O)CCn1cc(/C=C/C(=O)c2ccc(Cl)cc2)c(-c2cccc(Br)c2)n1, which inhibition is on record?
**A.** -0.6%

**Q.** For Cc1ccc(NS(=O)(=O)c2ccc(C)c(NC(=O)COc3ccc4ccccc4c3)c2)c(C)c1, which inhibition is on record?
**A.** 2.54%

**Q.** Which inhibition does the source give for Cc1ccc(NC(=O)C(C)OC(=O)Cc2c[nH]c3ccccc23)cc1S(=O)(=O)N1CCOCC1 (stereo not drawn) here?
**A.** 2.7%

**Q.** Which inhibition does the source give for CSc1nnc(NC(=O)c2nc(S(=O)(=O)Cc3ccc(C)cc3)ncc2Cl)s1 here?
**A.** 26.5% (active)

**Q.** With O=C(CSc1nc2ccc(Nc3nc(N4CCOCC4)nc(N4CCOCC4)n3)cc2s1)NCc1ccco1 as the compound, how does the inhibition read?
**A.** -2.96%

**Q.** For Cc1ccc(S(=O)(=O)CCC(=O)OCC(=O)N(C)Cc2ccccc2)cc1, which inhibition is on record?
**A.** 1.96%

**Q.** Which inhibition does the source give for CN(CC(=O)NCCc1ccccn1)S(=O)(=O)c1ccc(Cl)cc1 here?
**A.** -1.11%

**Q.** For O=C(NCCc1c[nH]c2ccccc12)c1cccc(Br)c1, which inhibition is on record?
**A.** 2.29%

**Q.** With COC(=O)c1sc(-c2ccc(C(C)(C)C)cc2)cc1NC(=O)/C=C/C(=O)O as the compound, how does the inhibition read?
**A.** 1.28%

**Q.** Which inhibition does the source give for COc1ccc2sc(-c3ccc(S(C)(=O)=O)cc3)c(-c3ccc(C(N)=O)cc3)c2c1 here?
**A.** 6.51%

**Q.** Which inhibition does the source give for O=C(Nc1ccccc1Cl)/C(Cl)=C(\Cl)S(=O)c1ccccc1 (stereo not drawn) here?
**A.** -0.54%

**Q.** Which inhibition does the source give for O=C(NCC1CCN(Cc2ccccc2Cl)CC1)Nc1cccc(Cl)c1 here?
**A.** -1.82%

**Q.** With O=C(c1ccc2c(c1)N(Cc1ccc(F)cc1)C(=O)c1ccccc1S2(=O)=O)N1CCN(c2ccccn2)CC1 as the compound, how does the inhibition read?
**A.** 1.79%

**Q.** With CCOC(=O)CSc1nc(N2CCOCC2)c2c(c1C#N)CC(C(C)C)OC2 (stereo not drawn) as the compound, how does the inhibition read?
**A.** 3.57%

**Q.** For Cc1ccc(-c2nnc(CN3CCN(C)CC3)o2)cc1, which inhibition is on record?
**A.** -0.67%

**Q.** For CCOc1ccc(Nc2nc(Cl)nc(N3CCN(c4ccc(OC)cc4)CC3)n2)cc1, which inhibition is on record?
**A.** 11.2%

**Q.** Which inhibition does the source give for CCOC(=O)c1c(NC(=O)CCl)sc(C(=O)N(CC)CC)c1C here?
**A.** 17.7% (active)

**Q.** With C=Cn1c(C(=O)O)ccc1-c1ccc(OC)cc1 as the compound, how does the inhibition read?
**A.** -3.83%

**Q.** For Cc1nnc(N/N=C/C2CC=CCC2)[nH]c1=O (stereo not drawn), which inhibition is on record?
**A.** -2.01%

**Q.** For COc1ccc(/C=N/OCC(=O)N(Cc2ccccc2)c2ccccc2C(=O)O)cc1, which inhibition is on record?
**A.** -3.38%

**Q.** For CC(=O)Nc1ccc(Sc2ccccc2C(=O)N2CCCC2)cn1, which inhibition is on record?
**A.** -1.96%

**Q.** With C#Cc1cc(N2CCN(C(=O)c3ccoc3)CC2)n2nc(-c3cccc(Cl)c3)cc2n1 as the compound, how does the inhibition read?
**A.** 6.98%

**Q.** With Cc1ccccc1-c1n[nH]c(=S)n1/N=C/c1ccc(-c2ccccc2Br)o1 as the compound, how does the inhibition read?
**A.** 0.55%

**Q.** For N#Cc1c(-c2cccs2)nc(SCC(=O)c2ccc(Br)cc2)[nH]c1=O, which inhibition is on record?
**A.** 12.9%

**Q.** Which inhibition does the source give for Cc1cccc(OCC(O)Cn2c(N3CCCCC3)nc3c2c(=O)[nH]c(=O)n3C)c1 (stereo not drawn) here?
**A.** 2.12%

**Q.** For Cc1ccc(CSc2nnc(-c3cnccn3)n2C)cc1, which inhibition is on record?
**A.** -1.1%

**Q.** Which inhibition does the source give for CC(C)Oc1ccc(/C=C(\NC(=O)/C=C/c2ccco2)C(=O)NCCc2nc3ccccc3[nH]2)cc1 here?
**A.** 2.02%
